“And” between values parts separate entries of the source, which are not always exact repeats. Equal entries are not always repeated. Out of some 5,500 compounds screened, about 2,000 (36%) were called active. Inconclusive results (about 18%) are left out. Rule as the data show it: active = normalized growth mostly below about 0.91 (no sharp cut-off); inconclusive = no clear call, values can overlap the other calls; inactive = mostly above about 0.92. The list shows a part of the results.
Assay: chemical genetic growth profiling, strain panel (AID 1159580);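 also: tested at 20 µM; growth read once vehicle control cultures reached saturation at 30 °C; 1 = growth at the plate median or of vehicle wells; lower values mean less growth of the strain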
Conditions: S. cerevisiae deletion strains, growth OD

Measured: normalized growth

N[C@H](Cc1ccccc1)C(=O)O
inactive: locus YAL013W, strain DEP1, hits give low values 1.02 | locus YAL021C, strain ccr4, hits give low values 1.01 | locus YAL026C, strain drs2, hits give low values 1 | locus YAL030W, strain snc1, hits give low values 1.01 | locus YBL061C, strain skt5, hits give low values 1 | locus YBR009C, strain hhf1, hits give low values 0.968 | locus YBR021W, strain FUR4, hits give low values 0.98 | locus YBR023C, strain chs3, hits give low values 1.01 | locus YBR171W, strain sec66, hits give low values 0.99 | locus YBR229C, strain ROT2, hits give low values 1.01 | locus YBR231C, strain swc5, hits give low values 0.971 | locus YBR279W, strain paf1, hits give low values 0.999 | locus YCL011C, strain gbp2, hits give low values 1 | locus YCL016C, strain dcc1, hits give low values 1.03 | locus YCL029C, strain bik1, hits give low values 1 | locus YCL069W, strain vba3, hits give low values 0.988 | locus YCR088W, strain abp1, hits give low values 0.987 | locus YDL005C, strain med2, hits give low values 0.997 | locus YDL035C, strain GPR1, hits give low values 1.02 | locus YDL040C, strain nat1, hits give low values 1 | locus YDL074C, strain BRE1, hits give low values 1.05 | locus YDL101C, strain DUN1, hits give low values 1.01 | locus YDL134C, strain PPH21, hits give low values 1.01 | locus YDL185W, strain tfp1, hits give low values 1 | locus YDL192W, strain arf1, hits give low values 1.01 | locus YDR001C, strain nth1, hits give low values 0.987 | locus YDR069C, strain doa4, hits give low values 0.997 | locus YDR101C, strain arx1, hits give low values 1.01 | locus YDR137W, strain rgp1, hits give low values 0.982 | locus YDR150W, strain NUM1, hits give low values 1.02 | locus YDR159W, strain sac3, hits give low values 0.935 | locus YDR162C, strain NBP2, hits give low values 1.02 | locus YDR195W, strain ref2 0.961 | locus YDR297W, strain sur2, hits give low values 1 | locus YDR318W, strain mcm21, hits give low values 0.993 | locus YDR334W, strain swr1, hits give low values 0.946 | locus YDR335W, strain msn5, hits give low values 0.994 | locus YDR388W, hits give low values 1.01 | locus YDR392W, strain spt3, hits give low values 0.965 | locus YDR502C, strain sam2, hits give low values 1 | locus YEL003W, strain gim4, hits give low values 0.983 | locus YEL037C, strain rad23, hits give low values 0.976 | locus YEL061C, strain CIN8 (second series), hits give low values 0.962 | locus YEL061C, strain CIN8, hits give low values 1.01 | locus YER015W, strain faa2, hits give low values 0.993 | locus YER016W, strain bim1, hits give low values 1.02 | locus YER110C, hits give low values 1 | locus YER111C, strain swi4, hits give low values 0.999 | locus YER155C, strain BEM2 (second series), hits give low values 0.99 | locus YER155C, strain BEM2, hits give low values 1 | locus YER167W, strain BCK2, hits give low values 1.01 | locus YFR010W, strain ubp6, hits give low values 0.942 | locus YGL078C, strain dbp3, hits give low values 1.02 | locus YGL086W, strain mad1, hits give low values 1.01 | locus YGL167C, strain pmr1, hits give low values 0.983 | locus YGL173C, strain kem1, hits give low values 0.97 | locus YGL227W, strain vid30, hits give low values 0.98 | locus YGL240W, strain doc1, hits give low values 0.955 | locus YGL248W, strain PDE1, hits give low values 1 | locus YGL253W, strain hxk2, hits give low values 1 | locus YGR078C, strain PAC10, hits give low values 1.05 | locus YGR135W, strain pre9, hits give low values 1 | locus YGR229C, strain SMI1, hits give low values 1.03 | locus YGR252W, strain gcn5, hits give low values 0.935 | locus YHR013C, strain ard1, hits give low values 1 | locus YHR027C, strain rpn1, hits give low values 0.996 | locus YHR030C, strain SLT2, hits give low values 1.02 and 1.05 | locus YHR079C, strain IRE1 (second series), hits give low values 1.01 | locus YHR079C, strain IRE1, hits give low values 1.06 | locus YHR094C, strain hxt1, hits give low values 1 | locus YHR129C, strain ARP1, hits give low values 1.01 | locus YHR142W, strain chs7, hits give low values 0.992 | locus YHR200W, strain rpn10, hits give low values 1 | locus YIL066C, strain RNR3, hits give low values 1.02 | locus YIL073C, strain SPO22, hits give low values 1.04 | locus YIL125W, strain kgd1, hits give low values 0.994 | locus YIR030C, strain dcg1, hits give low values 1.02 | locus YJL092W, strain hpr5, hits give low values 1 | locus YJL095W, strain BCK1 (second series), hits give low values 0.996 | locus YJL095W, strain BCK1, hits give low values 1.02 and 1.05 | locus YJL115W, strain asf1, hits give low values 0.979 | locus YJL129C, strain trk1, hits give low values 1 | locus YJL134W, strain LCB3, hits give low values 1.01 | locus YJL154C, strain vps35, hits give low values 0.977 | locus YJL164C, strain tpk1, hits give low values 0.979 | locus YJL166W, strain qcr8, hits give low values 0.981 | locus YJL168C, strain set2, hits give low values 0.992 | locus YJL187C, strain SWE1 (second series), hits give low values 1.02 | locus YJL187C, strain SWE1, hits give low values 1.02

Reference: PubChem BioAssay AID1159580 (chemical genetic matrix, 2015)
